Data on 20 compounds can be found in the supplement of paper PMC10981050.

Where a name gives a salt, the structure may show the parent alone.

As a reminder, the cell viability is a read-out of living cells in per cent, often relative to untreated cells.

This assay relates to MOLM14. The assay can be described thus: cell viability relative to vehicle control; higher = less cytotoxic. Particulars: 10 µM; SRSF2 genotype: SRSF2 wt/wt. A digest of the protocol:
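Four leukaemia lines, as CRISPR-edited mutant clones and isogenic wild-type clones, were tested against Selleck bioactive, kinase and epigenetic probe libraries after removal of identity-inconsistent compounds. Cells were exposed to a single 10 µM dose for 48 h, and CellTiter-Glo luminescence was then read. Viability was calculated relative to the on-plate vehicle control.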
With `O=c1c2cc(O[C@@H]3O[C@H](CO)[C@@H](O)[C@H](O)[C@H]3O)c(O)cc2oc2cc(O)c([C@@H]3O[C@H](CO)[C@@H](O)[C@H](O)[C@H]3O)c(O)c12` [Neomangiferin], the cell viability was 100%.
Next, `O=c1[nH]c(=O)n([C@H]2C[C@H](O)[C@@H](CO)O2)cc1/C=C/Br` [Brivudine]: 105%.
With `Cc1c(C(=O)Nc2ccc(Oc3ccnc4[nH]cc(-c5ccccc5)c34)c(F)c2)c(=O)n(-c2ccc(F)cc2)n1C`, the cell viability is 13.1%.
`CC(=O)CCc1ccc(OC(C)=O)cc1` [Pherocon (4-(4-Acetoxyphenyl)-2-butanone)]: the cell viability was 108%.
With `C[C@@H](N)[C@H]1CC[C@H](C(=O)Nc2ccncc2)CC1` the figure was 96.9%.
With `COC(=O)C=Cc1ccc(O)c(OC)c1` [Ferulic acid methyl ester] the figure was 104%; with `CN1C(N)=N[C@](C)(c2cc(NC(=O)c3ccc(F)cn3)ccc2F)CS1(=O)=O` [Verubecestat (MK-8931)], 100%.
As for `C[C@H]1O[C@@H](Oc2c(-c3cc(O)c(O)c(O)c3)oc3cc(O)cc(O)c3c2=O)[C@@H](O)[C@@H](O)[C@@H]1O` [Myricitrin (Myricitrine)], the cell viability came out at 103%.
Next, `O=C(O)C1=CO[C@@H](O[C@@H]2O[C@H](CO)[C@@H](O)[C@H](O)[C@H]2O)[C@H]2[C@@H]1C=C[C@]2(O)CO` [Monotropein]: 104%; `CNC(=O)[C@H](Cc1c[nH]c2ccccc12)NC(=O)[C@@H](CC(=O)NO)CC(C)C` [Ilomastat (GM6001, Galardin)]: 97.8%; `COC(c1ccccc1)(c1ccccc1)[C@H](Oc1nc(C)cc(C)n1)C(=O)O` [Ambrisentan]: 103%.
Next, `COc1ccc2c3c1O[C@H]1C[C@@H](O)C=C[C@@]31CCN(C)C2` [Galanthamine]: 105%; `CCC(=O)O[C@@H]1CC(=O)O[C@H](C)C/C=C/C=C/[C@H](O)[C@H](C)C[C@H](CC=O)[C@H](O[C@@H]2O[C@H](C)[C@@H](O[C@H]3C[C@@](C)(O)[C@@H](OC(=O)CC)[C@H](C)O3)[C@H](N(C)C)[C@H]2O)[C@H]1OC` [Midecamycin]: 93.7%; `O=C(O)CCc1ccc(O)cc1O` [Hydroumbellic acid]: 100%.
Next, `CCCn1/c(=N/C(=O)c2cccc(C(N)=O)c2)[nH]c2ccccc21` [Takinib]: 91%.
Regarding `Cc1cc(F)c(Nc2ncnc3cc(OCc4ccccc4)ccc23)cc1O`, the cell viability came to 102%.
Take `COc1ccc(NC(=O)c2ccc(C(=N)N(C)C)cc2)c(C(=O)Nc2ccc(Cl)cn2)c1` [Betrixaban maleate]: the cell viability is 102%.
With `Cc1cn([C@H]2C=C[C@@H](CO)O2)c(=O)[nH]c1=O` [Stavudine], the cell viability is 103%.
As for `O=C1/C(=C/c2cccs2)CC/C1=C\c1cccs1`, the cell viability is 99.2%.
Next, `CN1CC(=O)N2[C@H](c3ccc4c(c3)OCO4)c3[nH]c4ccccc4c3C[C@@H]2C1=O` [Tadalafil (Cialis)]: 99.8%.
